# ADAM17 inh – inhibitors of human ADAM17. recombinant ADAM17, EDANS/DABCYL FRET peptide cleavage. inhibition, % at 6.95 µM. actives 0.83% (n = 370,000). AID 720648;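 active = inhibition above the mean of compounds lying between control limits plus 3 SD, set per campaign, cut at about 8.5% in these data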;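 note: 0% = DMSO-only wells as the low control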
# Target sequence (P78536 215-824 limits assumed): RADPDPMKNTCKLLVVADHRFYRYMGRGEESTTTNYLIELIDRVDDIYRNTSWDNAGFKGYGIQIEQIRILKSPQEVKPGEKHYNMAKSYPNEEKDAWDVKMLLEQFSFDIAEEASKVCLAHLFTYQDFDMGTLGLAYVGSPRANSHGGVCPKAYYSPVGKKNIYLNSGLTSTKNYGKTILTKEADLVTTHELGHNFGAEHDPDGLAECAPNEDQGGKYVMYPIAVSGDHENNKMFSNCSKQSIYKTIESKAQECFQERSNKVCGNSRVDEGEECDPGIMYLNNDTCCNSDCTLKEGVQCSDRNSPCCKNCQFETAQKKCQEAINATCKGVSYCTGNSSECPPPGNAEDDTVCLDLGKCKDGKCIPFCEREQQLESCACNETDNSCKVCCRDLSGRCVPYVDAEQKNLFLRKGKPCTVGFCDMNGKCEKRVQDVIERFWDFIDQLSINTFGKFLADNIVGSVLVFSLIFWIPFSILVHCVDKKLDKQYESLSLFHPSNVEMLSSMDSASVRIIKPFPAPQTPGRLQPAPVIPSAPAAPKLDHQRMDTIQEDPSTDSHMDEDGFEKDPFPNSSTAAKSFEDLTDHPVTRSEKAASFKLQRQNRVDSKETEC
# NPR2 activator – GC-B (human) receptor activation; P20594; HEK293-GC-B cells, CNP EC30, cGMP TR-FRET; 0% at EC30 CNP, 100% saturating CNP; activation, % at 10 µM; actives 0.11% (n = 370,000); AID 1920062;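 active = activation at 10 µM reaching about 35% in either raw or pattern-adjusted values, limit read from the data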
# FAS-TE inh – FAS thioesterase (human) inhibition; recombinant FAS-TE, OMFH fluorogenic substrate, fluorescence endpoint; actives 0.67% (n = 360,000); inhibition, % at 15 µM; P49327;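 active = compounds whose normalised, plate-corrected inhibition of enzyme fluorescence in the single-dose primary screen is 50% or more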;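 note: 0% = DMSO with enzyme and 100% = substrate without enzyme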
# ADAM10 inh – inhibitors of human ADAM10. AID 720582. recombinant ADAM10, EDANS/DABCYL FRET peptide cleavage, 3 h. actives 0.62% (n = 370,000). O14672. inhibition, % at 7 µM;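 active = inhibition above a per-campaign cutoff equal to the mean of compounds falling between control-based bounds plus 3 SD, cut at about 20% in these data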;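 note: 0% = DMSO wells while the 100% control is not disclosed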
# GC-A act – GC-A (human) enzyme activation | AID 1671463 | activation, % at 10 µM | HEK293 GC-A cells, cGMP TR-FRET, EC30 ANP; 0% at EC30 ANP, 100% saturating ANP | P16066 | actives 0.14% (n = 370,000); in the data active = activation above about 40%
# FAS-TE inh conf – confirmation of human fatty acid synthase thioesterase inhibitors | actives 45% (n = 2,300) | AID 624325 | shares compounds with FAS-TE inh | inhibition, % at 15 µM | recombinant FAS-TE, OMFH fluorogenic substrate, fluorescence;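 active = compounds inhibiting the enzyme by at least 50% at 15 µM in any one of the replicates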;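 note: 0% = enzyme with DMSO only and 100% = wells lacking enzyme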
# * marks the source's active call; other numbers are inactive results; nt = not tested or not shown. Sampled rows, rich in hits. Any-hit rate of the full collection: about 2%.
SMILES,ADAM17 inh,NPR2 activator,FAS-TE inh,ADAM10 inh,GC-A act,FAS-TE inh conf
CC(C)C[C@H](NC(=O)c1[nH]cnc1C(=O)Nc1ccc(CNC(=O)OC(C)(C)C)cc1)C(=O)OCc1ccccc1,-1,7,19,5,-2,nt
Cc1c(Cl)c([N+](=O)[O-])nn1CCCC(=O)Nc1cccc(Cl)c1,-5,-9,51*,8,-9,42*
Cc1ccc(-c2nc(C3CCCN(S(=O)(=O)c4ccc(C)c(C)c4)C3)no2)cc1 (centres undefined),0,-2,nt,7,-2,nt
COc1ccc(CCN(C(=S)Nc2ccccc2)C2CC(=O)N(c3ccccc3)C2=O)cc1 (centres undefined),4,-5,16,11,-1,nt
O=C(Nc1ccc(F)cc1)OCc1cn(Cc2cccc(F)c2)nn1,-3,-5,nt,2,2,nt
O=C(NCc1ccc(Cl)cc1)C1C2C=CC3(CN(Cc4ccccc4)C(=O)C13)O2 (centres undefined),2,1,nt,3,3,nt
Cc1onc(C(=O)N2CCN(C(c3ccc(Cl)cc3)c3ccc(Cl)cc3)CC2)c1[N+](=O)[O-],6,-3,nt,15,-9,nt
O=C(CN(c1ccc(Cl)cc1)S(=O)(=O)c1ccccc1)N/N=C/c1ccco1,8,-5,58*,19,0,41*
CC(C)NC(=O)N(C)C[C@H]1Oc2ccc(NC(=O)Nc3ccc(C(F)(F)F)cc3)cc2C(=O)N([C@H](C)CO)C[C@@H]1C,1,4,-1,-1,4,nt
O=C(CSc1ccc([N+](=O)[O-])cn1)Nc1ccc2c(c1)OCO2,2,2,86*,4,-2,57*
O=C(NCc1ccccc1)/C(=C/c1cccc([N+](=O)[O-])c1)NC(=O)c1ccco1,-3,-1,69*,1,0,79*
COc1cc(C(=O)NC(=S)Nc2ccc([N+](=O)[O-])cc2C)cc(OC)c1OC,6,-1,8,-1,-3,nt
O=C(COc1ncnc2ccccc12)Nc1cc([N+](=O)[O-])ccc1Cl,-5,-3,51*,15,-2,3
CC(=O)NC(=S)Nc1sc2c(c1C#N)CCCCC2,0,-3,57*,-9,4,59*
CC1S/C(=N\N=C\c2cccc([N+](=O)[O-])c2)N(C(C)(C)C)C1=O (centres undefined),0,1,54*,-3,9,0
O=[N+]([O-])c1ccc(NC(=S)NCCc2ccccc2)cc1,2,7,53*,12,4,38*
CC(C)(C)C(=O)N1CCN(c2ccc([N+](=O)[O-])c(-n3nc(-c4ccccc4)c4ccccc4c3=O)c2)CC1,4,0,74*,5,3,9
CC1(C)Cc2c(c(N3CCOCC3)nc3sc4c(NN)ncnc4c23)CS1,0,-3,4,2,-26,nt
CCc1ccc(S(=O)(=O)c2nnn3c2nc(N2CCOCC2)c2ccccc23)cc1,-2,5,60*,1,11,36*
CCOC(=O)c1c(-c2ccccc2)csc1NC(=O)c1cc(S(=O)(=O)N2CCOCC2)ccc1C,-1,2,52*,-17,6,17
COC1=C[C@H](C(=O)N[C@H]2CCCC[C@@H]2NC(C)=O)[C@H](C)[C@@H](c2ccccc2)CC1=O,4,-3,nt,0,8,nt
O=C1CN(C(=O)CSc2nc3cc(Cl)ccc3c(=O)n2Cc2ccccc2)c2ccccc2N1,-5,-20,76*,7,-34,20
Cn1c(CSCc2ccc(Cl)cc2Cl)n[nH]c1=S,0,-1,-5,6,-5,nt
COc1ccc(NC(=O)/C(C#N)=C/c2cc(C)n(-c3ccc(N4CCOCC4)c([N+](=O)[O-])c3)c2C)cc1,-1,-1,79*,-3,-2,25
O=C1c2ccccc2C(=O)N1CCCCN(C(=O)c1cc([N+](=O)[O-])cc([N+](=O)[O-])c1)c1ccc(Cl)cc1,3,-3,54*,-1,-2,26
SMILES,ADAM17 inh,NPR2 activator,FAS-TE inh,ADAM10 inh,GC-A act,FAS-TE inh conf
COc1ccccc1NC(=O)COC(=O)c1cc([N+](=O)[O-])ccc1N1CCCC1,3,9,70*,13,11,63*
COC(=O)Nc1ccc(S(=O)(=O)N2CCC(C)CC2)cc1,-5,8,6,-2,6,nt
CC(NC(=O)C(C(=O)c1cccc([N+](=O)[O-])c1)n1cc(Cl)ccc1=O)c1ccccc1 (centres undefined),-11,1,59*,-9,4,65*
C=CCN1[C@H](CO)[C@H](c2ccc(C#CC3(O)CCCC3)cc2)[C@@H]1C#N,1,-4,nt,-6,-1,nt
CC1(C)C([N+](=O)[O-])C(c2ccc(Cl)cc2)NC(c2ccc(Cl)cc2)C1[N+](=O)[O-] (centres undefined),-1,-2,66*,0,-7,37
COc1cccc(OC)c1C(=O)Nc1ccc2c(c1)CCCN2S(=O)(=O)c1ccc(C)cc1,2,0,21,14,3,nt
Cc1cccc(CCNC(=O)Cn2nc(-c3ccccc3)ccc2=O)c1,3,2,nt,-11,0,nt
OC[C@H]1CC[C@@H]2O[C@H](CCc3ccc(-c4ccc(F)cc4)cc3)[C@H](n3cc(C4CC4)nn3)C[C@@H]2O1,3,-18,nt,4,10,nt
O=C(CSc1nc2ccccc2c(=O)n1-c1ccc(F)cc1F)Nc1ccc2c(c1)CCC2,1,4,54*,2,2,12
O=C1NC(Cc2ccccc2)c2nc3cc(F)c(F)cc3c(=O)n2-c2cc3ccccc3cc21 (centres undefined),5,-2,86*,11,-6,14
CCC(=O)Nc1cc(C(=O)OCC(=O)c2ccccc2Cl)ccc1C,3,5,-3,-2,35,nt
Cc1c(C(=O)OCC(=O)Nc2ccccc2OC(F)F)cccc1[N+](=O)[O-],2,-1,15,0,3,nt
CCCCCCCCNC(=O)/C(C#N)=C/c1ccccc1[N+](=O)[O-],0,-3,57*,1,5,73*
Cc1cccc(N2CCN(C(=O)CNC(=O)c3cccc([N+](=O)[O-])c3)CC2)c1C,-4,4,85*,1,-1,67*
COC(=O)[C@]12C[C@H](CC(=O)NCCC(C)C)C(=O)N(CCc3ccc(OC)c(OC)c3)C1=C[C@H](COCc1ccccc1)O[C@@H]2C,-1,-2,nt,7,-1,nt
